The results in this text go back to PubChem BioAssay (EPA / NIEHS).

Results filed as inconclusive are left out. Calls of active or inactive are those of the source. How the source made its calls: active means hit-call score of the fitted dose curve at least 0.9, where 1 is the maximum; inconclusive means response in the unintended direction; inactive means score below 0.9.

Sequence of human Rho Associated Coiled-coil Containing Protein Kinase 1 (ROCK1), ROCK1 (gene 6093) (Q13464 whole entry, looked up): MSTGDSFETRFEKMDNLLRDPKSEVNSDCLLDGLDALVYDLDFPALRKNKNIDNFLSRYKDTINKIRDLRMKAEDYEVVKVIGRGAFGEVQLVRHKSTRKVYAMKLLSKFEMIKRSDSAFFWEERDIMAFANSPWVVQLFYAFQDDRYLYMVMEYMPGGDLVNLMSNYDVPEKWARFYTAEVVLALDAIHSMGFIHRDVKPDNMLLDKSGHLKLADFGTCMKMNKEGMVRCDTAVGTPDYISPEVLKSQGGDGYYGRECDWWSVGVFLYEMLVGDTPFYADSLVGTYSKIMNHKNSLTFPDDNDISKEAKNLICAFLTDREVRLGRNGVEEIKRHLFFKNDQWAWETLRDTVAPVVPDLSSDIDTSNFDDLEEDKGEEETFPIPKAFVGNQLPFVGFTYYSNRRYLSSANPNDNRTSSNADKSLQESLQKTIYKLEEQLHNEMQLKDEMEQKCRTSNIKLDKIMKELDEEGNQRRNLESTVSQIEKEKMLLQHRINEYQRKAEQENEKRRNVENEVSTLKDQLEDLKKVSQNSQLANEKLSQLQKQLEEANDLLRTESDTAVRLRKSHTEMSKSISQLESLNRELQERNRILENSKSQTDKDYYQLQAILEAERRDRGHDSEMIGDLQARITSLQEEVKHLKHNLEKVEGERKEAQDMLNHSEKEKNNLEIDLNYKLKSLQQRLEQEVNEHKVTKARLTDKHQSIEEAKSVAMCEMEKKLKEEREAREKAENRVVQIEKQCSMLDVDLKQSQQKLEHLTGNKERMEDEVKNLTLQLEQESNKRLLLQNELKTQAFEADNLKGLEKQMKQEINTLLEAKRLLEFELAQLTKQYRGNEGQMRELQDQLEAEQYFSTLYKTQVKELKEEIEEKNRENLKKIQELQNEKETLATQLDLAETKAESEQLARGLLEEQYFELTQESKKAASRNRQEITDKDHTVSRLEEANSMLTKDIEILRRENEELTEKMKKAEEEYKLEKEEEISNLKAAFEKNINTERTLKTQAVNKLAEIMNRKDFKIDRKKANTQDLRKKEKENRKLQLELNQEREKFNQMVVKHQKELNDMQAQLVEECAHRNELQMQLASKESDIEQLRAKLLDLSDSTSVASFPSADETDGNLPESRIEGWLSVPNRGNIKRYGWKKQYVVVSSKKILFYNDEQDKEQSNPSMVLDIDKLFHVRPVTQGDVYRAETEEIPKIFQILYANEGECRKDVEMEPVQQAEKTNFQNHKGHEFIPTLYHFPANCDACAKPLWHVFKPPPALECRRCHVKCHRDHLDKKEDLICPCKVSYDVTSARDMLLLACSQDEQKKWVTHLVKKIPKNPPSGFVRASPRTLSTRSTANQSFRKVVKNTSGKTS
Sequence of human Sirtuin 2 (SIRT2), SIRT2 (gene 22933) (Q8IXJ6 whole entry, looked up): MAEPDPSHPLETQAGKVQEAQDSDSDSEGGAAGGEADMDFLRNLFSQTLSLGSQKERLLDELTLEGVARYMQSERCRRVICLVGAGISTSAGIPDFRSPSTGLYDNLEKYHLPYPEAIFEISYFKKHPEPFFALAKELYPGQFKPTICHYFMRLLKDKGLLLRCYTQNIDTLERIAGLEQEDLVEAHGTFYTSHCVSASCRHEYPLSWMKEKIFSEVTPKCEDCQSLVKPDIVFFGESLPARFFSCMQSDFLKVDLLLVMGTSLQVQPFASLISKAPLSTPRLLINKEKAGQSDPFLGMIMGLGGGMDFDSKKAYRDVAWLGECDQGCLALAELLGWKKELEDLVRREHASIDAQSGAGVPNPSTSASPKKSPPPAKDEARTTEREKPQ

For the first test, the target named is human Rho Associated Coiled-coil Containing Protein Kinase 1 (ROCK1), ROCK1 (gene 6093) (UniProt Q13464). Put plainly: NVS_ENZ_hROCK1: NovaScreen (NVS) Enzymatic Assay for human Rho Associated Coiled-coil Containing Protein Kinase 1 (ROCK1) (AID 2283214). As for the experimental part:
NVS_ENZ_hROCK1 is a biochemical, single-readout assay that uses extracted gene-proteins in a cell-free assay. Measurements were taken 1 hour after chemical dosing in a 384-well plate.NVS_ENZ_hROCK1 is one of one assay component(s) measured or calculated from the NVS_ENZ_hROCK1 assay. It is designed to make measurements of enzyme activity, a form of enzyme reporter, as detected with fluorescence intensity signals by Fluorescence and electrophoretic mobility shift technology.Data from the assay component NVS_ENZ_hROCK1 was analyzed into 1 assay endpoint. This assay endpoint, NVS_ENZ_hROCK1, was analyzed in the positive analysis fitting direction relative to DMSO as the negative control and baseline of activity. Using a type of enzyme reporter, loss-of-signal activity can be used to understand changes in the enzymatic activity as they relate to the gene ROCK1. Furthermore, this assay endpoint can be referred to as a primary readout, because this assay has produced multiple assay endpoints where this one serves a enzymatic activity function. To generalize the intended target to other relatable targets, this assay endpoint is annotated to the kinase intended target family, where the subfamily is serine/threonine kinase.
Binding assays used specific radioligands (tritiated, iodinated) with non-radioactive competitive displacement ligands in agonist or antagonist protocols (as indicated) and various reference compounds and inhibitors to titrate specific binding to receptors and transporters. Most enzyme assays (CYPs, kinases, phosphatases, proteases, HDACs) used recombinant protein and specific substrates (fluorescence mostly, some colorimetric and radioactive) and inhibitors, followed by a biochemical separation of substrate and product. All assays for the biochemical HTS were initially run in duplicate at a single concentration (10 uM for CYP450 assays and 25 uM for all others). […] Each assay was run with positive and negative controls, and concurrent controls on every plate. […]
Take `OCCO`: the molecule was called inactive.

`COc1cc(C(=O)NC2CCN(C)CC2)ccc1Nc1ncc2c(n1)N(C1CCCC1)CC(F)(F)C(=O)N2C`: the molecule was classed as inactive.

`CC(C)(c1cc(Br)c(O)c(Br)c1)c1cc(Br)c(O)c(Br)c1`: the outcome was inactive.

For another test, the target named is human Sirtuin 2 (SIRT2), SIRT2 (gene 22933) (UniProt Q8IXJ6). Put plainly: NVS_ENZ_hSIRT2: NovaScreen (NVS) Enzymatic Assay for human Sirtuin 2 (SIRT2) (AID 2283217). In outline:
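Cell-free recombinant human SIRT2, fluorescent substrate with product separated by electrophoretic mobility shift, 1 hr. Screened in duplicate at 25 uM; hits rerun singly in concentration-response up to 50 uM, relative to DMSO.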
As for `O=C1c2ccccc2C(=O)N1CCc1noc(-c2ccc(CN3CCCCCC3)s2)n1`, the call was inactive.

Take `NC(=O)c1nc(-c2cccc(-c3cc(F)ccc3OCC(F)(F)C(F)(F)F)c2)n[nH]1`: the molecule was classed as inactive.

For the molecule `CC(C)(C)c1csc(-c2cc3cc(OCc4ccccc4CC(=O)O)ccc3o2)n1`, the molecule was classed as inactive.

As for `CC(=O)N1CCN(c2ccc(OC[C@H]3CO[C@](Cn4ccnc4)(c4ccc(Cl)cc4Cl)O3)cc2)CC1`, the AC50 was 6.46 µM (active).

`O=C(O)Cn1c(=O)n(Cc2ccc(Br)cc2F)c(=O)c2ccc(Cl)cc21`: the call was inactive.

With `COc1cc(C(=O)NC2CCN(C)CC2)ccc1Nc1ncc2c(n1)N(C1CCCC1)CC(F)(F)C(=O)N2C`, the outcome was inactive.

For `CCCCCCCCN(C)CCCCCCCC`, the molecule was called inactive.
